# An excerpt weighted towards active compounds, which were near 21% of everything screened.
# Cycloheximide cs = counter-screen hit for Shiga toxin inhibitors, cycloheximide; cell reporter, cycloheximide protein synthesis inhibition counterscreen; max response, %; 300,000 tested, 12% active; AID 2314; in the data active = max response mostly above about 13%, no sharp cut-off; inactive = mostly below about 14%; also: read at 38.3 µM for the half of the compounds with a filed dose; 0% is about no effect
# Pf growth 96h = P. falciparum growth inhibition at 96 hours | P. falciparum luciferase reporter growth, 96 h | Potency, µM (series often up to 28.7 µM), for inactives: top-dose activity change, negative = inhibition, usual class: inhibitors | 320,000 tested, 6.9% active; also: potency is read from the fitted curve at half-maximal effect; % is scaled to controls: 0 for no effect and ±100 for the full control effect
#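 Readout is luminescence from an integrated firefly luciferase in P. falciparum. Red cells, 2% hematocrit and 0.05% parasitemia final, were cultured with compound through two parasite generations (96 hours) at 37 C, 5% CO2.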
# HCV inh = blocks hepatitis C virus; AID 651820; Huh7.5.1 HCVcc-Cre infection, luciferase reporter, 44 h; Potency, µM (series often up to 41.8 µM), for the others: at the top dose activity change, negative = inhibition, usual class: inhibitors; 340,000 tested, 3.4% active; also: potency is read from the fitted curve at half-maximal effect; % is scaled to controls: 0 for no effect and ±100 for the full control effect
#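 HCVcc-Cre virus at an moi near 0.5 was added right after compound to cells cultured 4 h from seeding (1,000 cells/well). Luciferase activity was determined 44 h later, 15 min after substrate addition at RT.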
# Pf growth 48h = inhibits P. falciparum growth in the first generation, 48 h; 310,000 tested, 5.9% active; P. falciparum luciferase growth in erythrocytes, 48 h; Potency, µM (series often up to 28.7 µM), for the others: at the highest dose activity change, negative = inhibition, hits mostly inhibitors; AID 504832; also: potency is read from the fitted curve at half-maximal effect; % is scaled to controls: 0 for no effect and ±100 for the full control effect
#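 Parasite viability was followed by luminescence of a genomically integrated firefly luciferase. Cultures held 0.1% parasitemia at 2% hematocrit (final), incubated under 5% CO2 at 37 C.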
# AMA1 RON2 block = AMA1-RON2 (P. falciparum) interaction inhibition; AlphaScreen AMA1-biotinylated RON2 peptide binding; Potency, µM (doses to about 58.2 µM), without a hit: at the top dose activity change, negative = inhibition, hits mostly inhibitors; 360,000 tested, 0.2% active;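 also: potency is read from the fitted curve at half-maximal effect; 0% = vehicle wells and -100% = peptide control; nearly all actives have a fitted effect of over 45% in size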
#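 AMA1 (3D7) with his tag at 25 nM final met compounds first, then biotinylated RON2 peptide at 25 nM; detection used donor plus acceptor beads, 10 µg/mL apiece, read by AlphaScreen after 30 min at room temperature.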
# Shiga toxin inh = inhibitors of Shiga toxin in Vero cells; Vero cells, Shiga toxin protein synthesis inhibition reporter; AID 2315; inhibition, % at 38.7 µM; 290,000 tested, 9.2% active; in the data active = inhibition mostly above about 28%, no sharp cut-off; inactive = mostly below about 43%; also: 0% is about no effect
# The depositor's hits bear a star; i = inactive; ? = inconclusive; nt = not tested or not shown; [ ] = dose if it differs, or a comment. Unless noted, calls follow the shape of the dose curve; as a rule, active = well fitted curve in the direction sought with a large enough effect; inconclusive = small, poorly fitted or top-dose-only effect, or another doubt; inactive = no such curve, though single readings can be large; an effect the other way counts as inactive or inconclusive.
SMILES,Cycloheximide cs,Pf growth 96h,HCV inh,Pf growth 48h,AMA1 RON2 block,Shiga toxin inh
O=S(=O)(c1ccc(F)cc1)N1CCCC(c2nc(-c3ccc(F)cc3)no2)C1 (configuration not stated),nt,-2.6%,?,18.0%,-3.4%,nt
COc1cccc(OC)c1C(=O)NC(=O)Nc1c(F)cc(F)cc1F,-2.5,?,11.5%,?,-15.9%,2.4
OC(COc1ccccc1)CN1CCOCC1 (configuration not stated),-1.0,11.7µM*,?,-14.5%,4.0%,9.4
Cc1ccc(OC/C(=N\O)C(C)(C)C)c([N+](=O)[O-])c1,34.0*,121.5%,-5.4%,i,0.0%,75.1*
COCCNC(=O)C(c1ccncc1)N(Cc1ccccc1)C(=O)Cn1nnc2ccccc21 (configuration not stated),33.3*,?,8.0%,143.8%,13.6%,42.2*
CCOC(=O)C1=C(C)N(c2ccc(C)c(C)c2)C(=O)/C1=C\c1ccco1,-3.3,?,?,0.6%,?,17.3
Cc1ccc(/C=N\NC(=O)COc2ccc(C)cc2[N+](=O)[O-])cc1,19.8,?,-24.1%,?,-19.9%,15.4
C#CC1(NC(=O)NCCCC)CCCCC1,-1.3,45.6%,10.3%,33.7%,17.8%,8.7
COc1ccc(OC2CCN(S(=O)(=O)c3ccc(C(C)=O)cc3)CC2)cc1,5.2,29.2%,12.6µM*,?,-12.5%,4.5
Cc1onc(-c2ccccc2)c1-c1nc2ccccc2c(=O)o1,-1.9,17.5%,13.9%,nt,-1.4%,-10.7
CCOc1ccc(/C=C/C(=O)OCC(=O)NCCc2ccc(OCC)c(OCC)c2)cc1OC,nt,?,7.94µM*,?,?,nt
CCOc1ccc(CCNC(=O)CCc2c(C)nc3ncnn3c2C)cc1OCC,12.0,5.86µM*,-9.8%,?,-5.5%,-7.9
O=C(CNC(=O)N1CC(=O)Nc2ccccc21)Nc1ccc(Cl)cc1Cl,nt,nt,nt,nt,3.0%,nt
COc1ccc(NC(=O)C2CCN(S(C)(=O)=O)CC2)cc1,5.5,nt,-1.2%,-9.8%,7.5%,7.7
COc1ccccc1Cn1c(=S)[nH]c2ccc(F)cc2c1=O,-2.7,?,-17.4%,22.9%,62.3%,18.8
CCNC(=O)C1(C)CCCN(C(=O)c2sc(-c3ccccc3)nc2C)C1 (configuration not stated),nt,nt,nt,nt,-3.5%,nt
NC(Cc1ccc(C(F)(F)F)cc1)c1csc(Nc2cc(Oc3ccccc3)ncn2)n1 (configuration not stated),nt,nt,nt,nt,91.2%,nt
O=C(CNC(=O)c1ccco1)Nc1ccncc1,nt,-1.6%,-6.7%,3.1%,-6.6%,nt
CCn1c(C)nc2cc(-c3nnc(-c4c(-c5ccccc5)noc4C)o3)ccc21,-6.8,-3.4%,?,9.28µM*,0.7%,-12.6
CSc1cccc(NC(=O)N2CCc3ccc(NC(=O)c4ccccn4)cc3C2)c1,18.4*,?,?,8.9%,29.1%,77.4*
COc1ccc(NC(=O)Nc2nnc(Cc3ccc(OC)c(OC)c3)s2)cc1,-0.9,11.7µM*,3.0%,-29.4%,-1.5%,-3.6
O=C(O)c1cncc(C#CCC2CCCCC2)c1,77.0*,15.6%,15.4%,5.2%,12.1%,89.6*
COc1ccc(NC(=O)CC2C(=O)Nc3ccccc3N2CC(=O)N2CCCC2)cc1 (configuration not stated),nt,?,7.4%,-28.4%,18.5%,nt
COc1cc(CCC(=O)N2CCN(S(=O)(=O)c3ccc(C)cc3)CC2)cc(OC)c1OC,nt,?,-2.4%,5.22µM*,3.6%,nt
Cc1nc(Nc2c(Cl)cccc2Cl)sc1C(=O)Nc1ccccc1,19.0*,23.2%,-6.6%,-8.8%,3.4%,21.3
SMILES,Cycloheximide cs,Pf growth 96h,HCV inh,Pf growth 48h,AMA1 RON2 block,Shiga toxin inh
Nc1ccc2c(c1)N1CCN=C1S2,-7.5,15.1%,4.1%,19.1%,?,-4.3
Cc1cc(C)cc(Cn2cc(CN3CC(N4CCN(CCO)CC4)CS3(=O)=O)nn2)c1 (configuration not stated),nt,nt,nt,nt,6.7%,nt
O=C(NCCCN1CCOCC1)c1sc2cc(F)ccc2c1Cl,37.5*,56.6%,-5.8%,46.4%,-16.6%,41.9*
CCN(CC)CC(C)(C)C(=O)/C=C/c1ccc(/C=C/C(=O)C(C)(C)CN(CC)CC)cc1,nt,nt,2.24µM*,nt,14.6%,nt
Cc1ccc(N2C(=O)/C(=C/c3ccco3)SC2=S)cc1,15.7*,-20.1%,0.0%,13.4%,5.7%,1.9
CCOc1ccccc1/C=C/c1onc(C)c1S(=O)(=O)N1CCC(C(=O)N2CCCCCC2)CC1,-2.0,?,?,7.38µM*,-12.0%,-7.2
COc1cccc(S(=O)(=O)Nc2ccc(C(O)(C(F)(F)F)C(F)(F)F)cc2)c1,nt,nt,nt,nt,5.7%,nt
CCN(CC)CCOC(=O)c1ccc(NC(=O)CCCN2C(=O)S/C(=C/c3ccc(OC)cc3)C2=S)cc1,-9.5,-9.4%,14.1µM*,2.62µM*,?,-17.6
CN1CCN(S(=O)(=O)c2ccc(NC(=S)NC(=O)c3ccccc3)cc2)CC1,20.7*,nt,1.5%,-27.6%,6.0%,35.7
C[C@H](NC(=O)c1ccccc1)C(=O)OCC(=O)Nc1sccc1C(N)=O,nt,nt,0.6%,nt,69.6%,nt
CCn1cc(C2=NOC(C(=O)O)C2)c(C)n1 (configuration not stated),-1.6,5.86µM*,nt,11.5%,12.8%,12.9
COC(=O)Cc1nnc(SCC(=O)Nc2ccccc2)c2ccccc12,-1.0,-26.1%,?,?,7.5%,-7.2
O=C(NC(c1ccc2c(c1)OCO2)c1ccccn1)C1CCN(CCOc2ccccc2)CC1 (configuration not stated),nt,nt,nt,nt,11.8%,nt
CCCCC(=O)OCc1c(-c2ccccc2)ncc2ccccc12,nt,?,-20.3%,-5.7%,-4.4%,nt
COc1ccc(N2C(=O)CC(N(C)CCc3ccc(OC)c(OC)c3)C2=O)cc1 (configuration not stated),-0.8,9.1%,5.3%,9.28µM*,4.6%,-3.5
O=C(c1ccc(C(=O)N2CCCCCC2)cc1)N1CCCCCC1,-1.7,?,3.9%,11.1%,-8.0%,25.7
C/C(=N\NC(=O)c1ccncc1)c1c(O)n(Cc2ccccc2)c(=O)[nH]c1=O,16.7,-14.7%,?,-75.3%,70.6%,-13.2
CCOC(=O)CNC(=O)c1ccc2c(c1)OCCO2,45.9*,?,7.1%,73.7%,9.7%,58.7*
CCOc1ccc(CCN2C(=S)N([C@@H](Cc3ccccc3)CN3CCC[C@@H]3CN3C(=S)NC[C@@H]3Cc3ccc(O)cc3)C[C@@H]2CC(C)C)cc1,nt,nt,nt,nt,7.8%,nt
N#Cc1c(NC(=O)COC(=O)c2ccc(S(=O)(=O)N3CCCC3)cc2)sc2c1CCCCC2,0.2,27.6%,?,5.4%,11.5%,-2.1
COc1ccc(NC(=O)N2CCCCCC2)cc1,21.3*,?,15.0%,41.0%,-10.6%,50.2*
O=C(NCCc1ccccc1)c1ccc([N+](=O)[O-])cc1,5.8,?,-4.4%,403.3%,-2.5%,56.3
O=C(/C=C/Sc1ccccc1)c1ccccc1,139.9*,?,?,nt,47.5%,182.3*
CCN(CC)CCN(C(=O)c1ccc2c(c1)CCCC2)c1nc2c(C)cccc2s1,-1.9,?,?,9.28µM*,-16.3%,3.9
